# Screening data: PubChem BioAssay, several laboratories
# The list is not random: actives were taken first. Their share in the collection is about 27%.
# CYP2C9 inh: inhibitors of human CYP2C9; CYP2C9 Supersomes, luciferin-H conversion, luminescence; 96,000 tested, 20% active; P11712; inhibition, % at 5 µM; AID 777;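 active = blocking of liver enzyme CYP2C9 beyond about 50% at 5 µM, limit read from the data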
# sEH inhibitor: inhibitors of human soluble epoxide hydrolase. recombinant human sEH enzymatic activity assay. AID 707. P34913. inhibition, % at 2 µM. 91,000 tested, 0.34% active; in the data active = inhibition above about 80%
# Target sequence (P34913 whole entry, looked up): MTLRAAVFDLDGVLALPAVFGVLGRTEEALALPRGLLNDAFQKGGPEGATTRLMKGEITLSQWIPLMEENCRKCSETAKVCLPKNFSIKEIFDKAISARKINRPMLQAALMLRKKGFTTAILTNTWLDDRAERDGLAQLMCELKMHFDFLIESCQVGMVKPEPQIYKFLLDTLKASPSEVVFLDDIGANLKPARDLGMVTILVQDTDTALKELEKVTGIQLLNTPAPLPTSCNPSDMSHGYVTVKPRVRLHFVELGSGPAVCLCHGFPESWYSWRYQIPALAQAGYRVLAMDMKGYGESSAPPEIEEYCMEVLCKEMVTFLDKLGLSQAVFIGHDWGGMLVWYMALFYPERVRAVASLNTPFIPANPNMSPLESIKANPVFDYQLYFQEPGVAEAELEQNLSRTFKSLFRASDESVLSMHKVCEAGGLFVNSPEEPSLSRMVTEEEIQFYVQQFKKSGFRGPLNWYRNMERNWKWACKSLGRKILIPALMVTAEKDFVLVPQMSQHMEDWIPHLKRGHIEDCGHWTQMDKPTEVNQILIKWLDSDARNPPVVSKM
# sEH act: soluble epoxide hydrolase (human) activation. P34913. purified human sEH enzymatic activity, activator screen. activation, % at 2 µM. 91,000 tested, 0.04% active; in the data active = activation above about 37%
# CYP2C19 act: increases human CYP2C19 enzyme activity; P33261; recombinant CYP2C19, luciferin-H EGE luminescence; active compounds read high; 0 = fully inhibited enzyme, 1 = untreated enzyme; activation factor at 5 µM; 96,000 tested, under 10 active; AID 1025;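 active = activation factor of at least 2 at 5 µM in the primary screen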;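 note: 0 = wells with 2.5 mM tranylcypromine and 1 = vehicle-only wells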
# CYP2C9 activ: activators of human CYP2C9 | activation factor at 5 µM | P11712 | recombinant CYP2C9, luciferin-H conversion, luminescence; active compounds read high; factor 1 = untreated enzyme, 0 = blocked | 96,000 tested, 1.4% active;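 active = activation factor of 2 or more for CYP2C9 at a 5 µM dose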;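 note: 0 = sulfaphenazole-blocked wells and 1 = vehicle-only wells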
# CYP2C19 inh: human CYP2C19 inhibition. 96,000 tested, 21% active. inhibition, % at 5 µM. CYP2C19 Supersomes, luciferin-H EGE luminescence, 30 min. AID 778;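 active = CYP2C19 inhibition above a set limit at 5 µM in the primary screen, cut at about 50% in these data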;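 note: plate controls were negative control wells for no effect and 2.5 mM tranylcypromine positive control for full effect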
# * = called active by the depositor; / = no result given.
SMILES,CYP2C9 inh,sEH inhibitor,sEH act,CYP2C19 act,CYP2C9 activ,CYP2C19 inh
O=C(Nc1nnc(-c2cccs2)o1)c1ccco1,33.7,-0.6,1.2,1,0.7,-4.1
Cc1ccc2c(c1)C(=O)CCN2,-14.1,3.6,-4.2,1,1.1,-0.4
COc1cc2c3c(c1)C1(C(=O)N3C(C)(C)C=C2C)C(C#N)=C(N)Oc2cc(O)ccc21 (stereo unspecified),88.7*,0.2,-5.5,0.5,0.1,51.2*
COc1ccc(S(=O)(=O)NC2CCCCC2)c(C)c1C,-18.2,-9.3,11.9,0,1.2,95.6*
CCOC(=O)CC(=O)CSc1nc2c(cc1C#N)CCCCC2,66.5*,-0.2,1.5,0.5,0.3,47.2
CCOCCCn1c(=O)c(NC(=O)c2ccc(OCC)cc2)c2n(c1=S)CCCCC2,25.9,-4.8,5.7,0.9,0.7,6.6
CCOc1ccc(OCC)c(NC(=O)c2ccc(CNc3c(N4CCOCC4)c(=O)c3=O)cc2)c1,25.7,-5.4,2.9,0.8,0.7,20.6
Cc1cccc(OCC(O)Cn2c(NCc3cccnc3)nc3c2c(=O)[nH]c(=O)n3C)c1 (stereo unspecified),25.2,/,/,1,0.7,3.5
Cn1c(=O)c2c(SCc3cccnc3)nc(C3CC3)nc2n(C)c1=O,56.6*,-9.8,7.0,0.1,0.4,87.9*
O=C(Cn1c(=O)n(Cc2ccco2)c(=O)c2c3c(sc21)CCCC3)Nc1ccccc1,79.8*,3.3,-1.2,0.3,0.2,71.8*
C=CCOc1cccc(C2C(C(=O)c3ccco3)=C(O)C(=O)N2Cc2ccncc2)c1 (stereo unspecified),83.9*,3.1,-2.5,0.7,0.2,25.5
COc1ccc(N(CC(=O)NCCSCc2c(F)cccc2Cl)S(C)(=O)=O)cc1OC,86.7*,6.6,-7.1,1.2,0.1,-19.9
O=C1C2C3C=CC(C3)C2C(=O)N1Cc1cccnc1 (stereo unspecified),2.6,8.0,-6.1,1.1,1,-6.1
N#Cc1nc(COc2ccc(F)cc2)oc1NCCCn1ccnc1,87.5*,4.0,-3.4,0,0.1,96.5*
COC(=O)COc1ccc(S(=O)(=O)N2CCc3ccccc3C2)cc1C,-109.0,-9.7,3.6,0.2,2.1*,79.3*
O=C(CCc1ccc(S(=O)(=O)NCCc2ccccc2)cc1)NCc1ccco1,/,16.8,-14.0,/,/,/
CCn1c(SCC(=O)Nc2cc(C)on2)nnc1-c1cccnc1,8.8,-8.4,7.8,0.7,0.9,31.4
O=C(Nc1cccc(C(F)(F)F)c1)c1cc(-c2cccs2)on1,-146.9,/,/,1.1,2.5*,-5.8
COc1ccc(-c2c(S(=O)(=O)c3ccccc3)cnn2-c2ccccc2)cc1,50.8*,10.3,-9.7,0,0.5,97.3*
CCN1CCN(c2nc3c(C)cccn3c(=O)c2/C=C(\C#N)S(=O)(=O)c2ccccc2)CC1,90.2*,5.7,-3.4,0.7,0.1,27.4
Cc1cc(C)c2nc(C(F)(F)F)nc(N3CCN(C(=O)c4ccco4)CC3)c2c1,-3.1,4.1,-4.5,0.8,1,20.2
CCC(C)NC(=O)c1c(F)c(F)c(F)c(F)c1F (stereo unspecified),/,-8.4,11.2,/,/,/
Cc1nnc(SCC(=O)NCCc2ccccc2)[nH]c1=O,/,5.5,-7.2,/,/,/
COC(=O)c1c(C)oc2ccc(NS(=O)(=O)c3cccs3)cc12,92.3*,-2.2,4.7,0,0.1,97.4*
CCOC(=O)Cn1nnc2c(sc3nc4c(c(-c5ccccc5)c32)CCC4)c1=O,-1.0,-13.4,12.4,1.1,1,-13.8
SMILES,CYP2C9 inh,sEH inhibitor,sEH act,CYP2C19 act,CYP2C9 activ,CYP2C19 inh
COCC(=O)Nc1ccc(S(=O)(=O)Nc2cc(C)nc(C)n2)cc1,-2.6,-5.4,4.7,1,1,-0.6
Cc1ccccc1Nc1nc(N)nc(CN2C(=O)NC3(CCCCC3C)C2=O)n1 (stereo unspecified),-7.9,/,/,0.9,1.1,7.9
O=C(Cn1c(=O)sc2ccccc21)Nc1ccc(S(=O)(=O)N2CCCCC2)cc1,/,53.9,-52.8,/,/,/
COc1ccc(Cc2nnc(NC(=O)c3ccco3)s2)cc1,65.0*,4.0,-0.7,0.6,0.3,36.7
Cc1cc2cc3c(cc2nc1SCC(=O)N1c2ccccc2CC1C)OCO3 (stereo unspecified),/,-21.1,20.3,/,/,/
C=C(C)C1CCC(C)=C1CC(C)(C)/C=N\n1cnnc1 (stereo unspecified),63.4*,/,/,0.1,0.4,85.8*
O=C(O)CCCCCNS(=O)(=O)c1ccc(Cl)cc1,-21.6,6.6,-5.2,1.2,1.2,-20.4
O=C(CS(=O)(=O)Cc1ccccc1)N1CCN(Cc2ccc3c(c2)OCO3)CC1,23.4,5.9,-3.3,0.8,0.8,21.8
O=C(CC(=O)N/N=C/c1ccc(Cl)cc1Cl)NCc1ccccc1,43.9,49.0,-49.5,0.4,0.6,55.3*
Cc1ccc(C(c2ccc(C)o2)c2cccc([N+](=O)[O-])c2O)o1,7.1,5.5,-4.3,1.1,0.9,-8.1
Cc1ccc(OCCN2C(=O)c3ccccc3C2=O)c(C)c1,-2.5,6.8,-8.8,0.8,1,23.2
O=S(=O)(c1ccc(Br)s1)N1CCN(c2ncccn2)CC1,61.1*,12.3,-15.4,0.6,0.4,37.9
Cc1ccc(/C=N/NC(=O)CC2N=C(Cc3ccccc3)NNC2=O)cc1 (stereo unspecified),/,-6.5,10.0,/,/,/
O=C(CN(C(=O)CSc1nnc(COc2ccccc2)o1)c1ccc(F)cc1)NC1CCCC1,13.7,19.2,-20.9,0.8,0.9,15.6
CCOC(=O)c1nn(-c2ccc(F)cc2)c(C)c1C(C)=O,19.4,-14.5,18.1,0,0.8,99.1*
Cc1c(C(=O)N2CCCC2)sc(NC(=O)c2cccs2)c1C#N,93.8*,-8.0,12.1,0.9,0.1,8.0
O=S(=O)(c1cccc(-c2nnc(SCc3ccc(Cl)cc3)o2)c1)N1CCCCC1,87.3*,-4.3,3.8,0.3,0.1,69.4*
O=C(Nc1ccc(S(=O)(=O)Nc2nccs2)cc1)C1CCCCC1,0.6,/,/,1.2,1,-16.4
COc1ccc(C(=S)N2CCCC2)cc1OC,15.2,-12.9,13.2,0.5,0.8,46.4
COc1ccc(Br)cc1S(=O)(=O)N1CC(C)OC(C)C1 (stereo unspecified),/,-0.9,3.3,/,/,/
CC1=CC(C)(C)Nc2ccc(OC(=O)C(Cc3ccccc3)N3C(=O)c4ccccc4C3=O)cc21 (stereo unspecified),55.7*,-11.4,11.7,0.9,0.4,8.1
CN(C)c1ccc(C2NCC(CCl)O2)cc1 (stereo unspecified),-8.3,4.5,-1.7,0.8,1.1,16.9
CC1(C)Cc2ccccc2C2CC(O)C(=O)N21 (stereo unspecified),-9.2,-7.7,7.3,1.1,1.1,-6.3
COCCOC(=O)C1=C(C)NC2=C(C(=O)CCC2)C1c1ccc(N(C)C)cc1 (stereo unspecified),30.0,/,/,0.8,0.7,20.7
COc1ccc(OCCCCOc2ccccc2Cl)cc1,-13.0,12.6,-9.8,1.1,1.1,-12.9
Cn1c(C(=O)NCc2ccc3c(c2)OCO3)cc2sccc21,74.9*,-4.4,4.9,0.2,0.3,79.5*
COc1ccc(OC)c(C2NC(=O)c3sc(=S)n(-c4ccccc4)c3N2)c1 (stereo unspecified),61.6*,15.4,-12.5,0.4,0.4,56.6*
O=C(Cn1c(=O)oc2ccccc21)NCc1ccco1,-9.4,/,/,0.8,1.1,15.0
